Laboratory results published in PubChem BioAssay (NCATS).
Results filed as inconclusive are left out. A call without a number means that no potency is given here. Calls of active or inactive are those of the source. Calls follow the shape of the dose curve; as a rule, active = well fitted cell-killing curve with a large enough effect; inconclusive = small, poorly fitted or top-dose-only effect; inactive = no such curve, though single readings can be large or run the other way.

Assay: qHTS of pediatric cancer cell lines to identify multiple opportunities for drug repurposing: Primary screen for NB1643 cells (AID 1347099); also: nearly all actives have a fitted effect of over 50% in size
Details: NB1643 neuroblastoma viability, CellTiter-Glo luminescence, 48 h; series mostly up to 46 µM
Source text: Drug repurposing or repositioning has been offered as a strategy for drug development in oncology programs. This approach has special potential for childhood cancers and other rare or orphan diseases, where the expected return on new drug development has been a disincentive to pharmaceuticals. […] In this project we exploit the poly-pharmacology of drugs to discover new indications via phenotypic screening of a panel of 19 well-characterized cell lines derived from solid tumors seen in children and adolescents. The goal is to identify approved drugs with previously unrecognized anticancer properties that has the potential to reveal new mechanisms and biological processes involved in carcinogenesis or drug resistance. We employed a titration-based paradigm (quantitative high-throughput screening or qHTS), where all compounds were tested at multiple concentrations for their effect on cell viability. Concentration-response curves (CRCs) were derived directly from the primary screen, and both potency and efficacy values were used to identify compounds with robust bioactivity profiles. We screened the NIH Chemical Genomics Center (NCGC) Pharmaceutical Collection (NPC) and Mechanism Interrogation Plate (MIPE) small molecule collections of approved and investigational compounds against these cell lines; and measured metabolically active cells after 48 hours of compound treatment as a proxy for cell viability. […] Assay Submitter: Nathalia J. Martinez, National Center for Advancing Translational Sciences, National Institutes of Health, Rockville, MD, USA; email: natalia.martinez@nih.gov Shen, M et al. Quantitative high-throughput phenotypic screening of pediatric cancer cell lines identifies multiple opportunities for drug repurposing. Oncotarget 2017 Dec 19;9(4):4758-4772. PMID 29435139.
The cells were obtained from University of North Carolina (UNC), Pediatric Preclinical Testing Program (PPT), and Coriell Institute (CI). qHTS cell viability assay: Cells were assayed in growth media at a density of 500-1,000 cells/well. Five microliters of cells were dispensed into 1,536-well, white, solid-bottom, TC-treated plates (Greiner Bio One) using a multidrop dispenser and incubated at 37 degrees C, 5% CO2, under a humidified atmosphere for 5 hours. Twenty-three nanoliters of compounds and controls (neutral control DMSO or positive control bortezomib at final concentration of 2.3 µM) were subsequently transferred by Kalypsys pintool. For primary screens, the MIPE collection was tested at 11-point dilutions (final concentrations range from 0.78 nM to 46 µM) and the NPC collection at 8-point dilutions (final concentrations range from 0.59 nM to 46 µM). Compounds tested in follow-up screens were assayed at 11-point dilutions. Cells were incubated for 48 hours, followed by addition of 3 µL of CellTiter-Glo (Promega). After a 15 min incubation at room temperature, samples were analyzed for luminescence intensity using a ViewLux High-throughput CCD imager equipped with clear filters.
With C1CCN2C[C@@H]3C[C@@H](CN4CCCC[C@@H]34)[C@H]2C1 the Potency was “inactive”. With Nc1ncnc2c1ncn2[C@@H]1O[C@H](COP(=O)(O)O)[C@@H](O)[C@H]1O the Potency was “inactive”. For Cc1c(C(=O)NCCO)[n+](=O)c2ccccc2n1[O-], the Potency was “inactive”. With CCOc1ccccc1O[C@H](c1ccccc1)[C@H]1CNCCO1 the Potency was “inactive”. With CCOc1cc(NC(C)=O)ccc1C(=O)OC the Potency was “inactive”. With O=C1c2ccccc2C(=O)C1c1ccc(Br)cc1 the Potency was “inactive”. In the case of COCC(=O)Nc1c(I)c(C(=O)NCC(O)CO)c(I)c(C(=O)N(C)CC(O)CO)c1I (stereo not given), the Potency is reported as “inactive”. With CC(=O)N[C@@H](CC(C)C)C(=O)O the Potency was “inactive”. For CC(=O)Oc1cccc(O)c1, the Potency was “inactive”. In the case of CCCCCCCC(=O)OCC(O)CO (stereo not given), the Potency is reported as “inactive”. In the case of C=CCOc1ccccc1OCC(O)CNC(C)C (stereo not given), the Potency is reported as “inactive”. In the case of Cc1cccc(Nc2ccccc2C(=O)O)c1C, the Potency is reported as “inactive”. In the case of Cc1ccc(S(=O)(=O)NC(=O)NC2CCCCC2)cc1, the Potency is reported as “inactive”. In the case of CCN[C@H]1CN(CCCOC)S(=O)(=O)c2sc(S(N)(=O)=O)cc21, the Potency is reported as “inactive”. In the case of NC(N)=NS(=O)(=O)c1ccc(N)cc1, the Potency is reported as “inactive”. In the case of CCCCCCCCCCCCCCCCCCO, the Potency is reported as “inactive”. For O=C(Cn1ccnc1[N+](=O)[O-])NCc1ccccc1, the Potency was “inactive”. With O=C(O)COC(=O)Cc1ccccc1Nc1c(Cl)cccc1Cl the Potency was “inactive”. With O=c1[nH]c(=O)c2ccccc2o1 the Potency was “inactive”. With COc1ccc(NS(=O)(=O)c2ccc(N)cc2)nn1 the Potency was “inactive”. In the case of Cc1cc(=O)[nH]c(=S)[nH]1, the Potency is reported as “inactive”. For CCCCCCCCCCCCCCCCN, the Potency was “inactive”. For COc1ccc(C(=O)N2CCN(CC(=O)N3CCOCC3)CC2)cc1, the Potency was “inactive”. With O=C(O)Cc1cn(-c2ccccc2)nc1-c1ccc(Cl)cc1 the Potency was “inactive”. For NNC(=O)CP(=O)(c1ccccc1)c1ccccc1, the Potency was “inactive”. With Cc1c(C)c2c(c(C)c1OC(=O)c1cccnc1)CC[C@@](C)(CCC[C@H](C)CCC[C@H](C)CCCC(C)C)O2 the Potency was “inactive”. In the case of Cc1cc(C)nc(NS(=O)(=O)c2ccc(N)cc2)n1, the Potency is reported as “inactive”. For O=C(Cn1ccnc1[N+](=O)[O-])NCCO, the Potency was “inactive”. With COc1ccccc1OCC(O)CO (stereo not given) the Potency was “inactive”. With Cc1ccc2c(c1)c1c3n2CCNC3CCC1 (stereo not given) the Potency was “inactive”. In the case of CC(CN(C)C)C(C)(O)Cc1ccc(Cl)cc1 (stereo not given), the Potency is reported as “inactive”. With C/C=C1\[C@H]2C=C(C)C[C@]1(N)c1ccc(=O)[nH]c1C2 the Potency was “inactive”. In the case of Cc1ccc(S(=O)(=O)NC(=O)NC2CCCCCCC2)cc1, the Potency is reported as “inactive”. In the case of C[N+]1(C)CCCC(OC(=O)C(O)(c2ccccc2)c2ccccc2)C1 (stereo not given), the Potency is reported as “inactive”. With CC1CCN(CCCC(=O)c2ccc(F)cc2)CC1 the Potency was “inactive”. For CC(O)CCCCn1c(=O)c2c(ncn2C)n(C)c1=O (stereo not given), the Potency was “inactive”. In the case of COc1ccc(Cc2cnc(N)nc2N)cc1OC, the Potency is reported as “inactive”. With COc1ccc(C(=O)NCc2ccc(OCCN(C)C)cc2)cc1OC the Potency was “inactive”. For CCCCC1(COC(=O)CCC(=O)O)C(=O)N(c2ccccc2)N(c2ccccc2)C1=O, the Potency was “inactive”. In the case of CN1C[C@@H]2C[C@H]1CN2c1cc2c(cc1F)c(=O)c(C(=O)O)cn2C1CC1, the Potency is reported as “inactive”.
